Experiment [1] can be described thus: Quantitative High-Throughput drug screen in 47 multiple myeloma cell lines against the NCATS MIPE library collection: XG1_PLB cell viability assay (AID 1919866). Also: nearly all actives have a fitted effect of over 35% in size. Also: potency is read from the fitted curve at half-maximal effect. Summed up:
(§1)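 Viability after 48 h drug exposure was measured as ATP-dependent luminescence. Cells, 500 per well, sat at 37 °C under 5% CO2; DMSO wells set 100%, media-only wells 0%.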

Experiment [2] can be described thus: Quantitative High-Throughput drug screen in 47 multiple myeloma cell lines against the NCATS MIPE library collection: VP6_DJ cell viability assay (AID 1919867). Also: potency is read from the fitted curve at half-maximal effect; nearly all actives have a fitted effect of over 40% in size. Summed up:
as §1

Experiment [3] is described as follows: Quantitative High-Throughput drug screen in 47 multiple myeloma cell lines against the NCATS MIPE library collection: PCM6_Riken cell viability assay (AID 1919870). Also: nearly all actives have a fitted effect of over 30% in size. Also: potency is read from the fitted curve at half-maximal effect. The method in brief: as §1
Experiment [4] can be described thus: Quantitative High-Throughput drug screen in 47 multiple myeloma cell lines against the NCATS MIPE library collection: RPMI8226_ATCC cell viability assay (AID 1919871). Also: potency is read from the fitted curve at half-maximal effect; nearly all actives have a fitted effect of over 30% in size. The method in brief:
as §1

Experiment [5] in a line: Quantitative High-Throughput drug screen in 47 multiple myeloma cell lines against the NCATS MIPE library collection: OPM2_DSMZ cell viability assay (AID 1919872). Also: nearly all actives have a fitted effect of over 30% in size. Also: potency is read from the fitted curve at half-maximal effect. The method in brief: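 CellTiter-Glo luminescence (ATP) after 48 h compound exposure, 37C/5% CO2; 500 cells/well; MIPE 4.0 approved/investigational drugs pinned in; DMSO = 100%, media only = 0% viability.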
Experiment [6] is described as follows: Quantitative High-Throughput drug screen in 47 multiple myeloma cell lines against the NCATS MIPE library collection: PE2_PLB cell viability assay (AID 1919869). Also: nearly all actives have a fitted effect of over 35% in size. The method in brief:
as §1

Experiment [7] is described as follows: Quantitative High-Throughput drug screen in 47 multiple myeloma cell lines against the NCATS MIPE library collection: KMS11_JCRBsus cell viability assay (AID 1919873). Also: nearly all actives have a fitted effect of over 50% in size. Also: potency is read from the fitted curve at half-maximal effect. The method in brief:
as §1

Experiment [8] is described as follows: Quantitative High-Throughput drug screen in 47 multiple myeloma cell lines against the NCATS MIPE library collection: KMS28BM_JCRB cell viability assay (AID 1919874). Also: nearly all actives have a fitted effect of over 35% in size. The method in brief:
as §1

Experiment [9] can be described thus: KB-8-5-11 P-gp reporter qHTS against the NCATS DSHEA and TCM libraries (AID 1919977). The method in brief:
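P-gp-overexpressing KB-8-5-11 cells were screened in colchicine-free medium at 500 cells/well, as a titration series. Cells were exposed for 72 h at 37C. Viability was read by CellTiter-Glo luminescence after 30 min at room temperature.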

Results filed as inconclusive are left out. Calls of active or inactive are those of the source. Calls follow the shape of the dose curve; as a rule, active = well fitted curve in the direction sought with a large enough effect; inconclusive = small, poorly fitted or top-dose-only effect, or another doubt; inactive = no such curve, though single readings can be large; an effect the other way counts as inactive or inconclusive.

Take `CC(O)=C(C#N)C(=O)Nc1cc(Br)ccc1Br`: the Potency entry in experiment [1] and in experiment [5] was “inactive” throughout. The Potency in experiment [2] is 2960 nM (active); in experiment [3], 1320 nM (active); in [4] it was 11800 nM (active).
As for `CSCC[C@@H](NC(=O)[C@@H](Cc1ccccc1)NC(=O)CNC(=O)CNC(=O)[C@@H](N)Cc1ccc(O)cc1)C(=O)O`, the Potency entry in [1], in [6], in experiment [3], in experiment [5], in experiment [7] and in [8] was “inactive” throughout.
With `CC(=O)O[C@@]12CO[C@H]1C[C@H](O)[C@@]1(C)C(=O)[C@H](O)C3=C(C)[C@@H](O)C[C@@](O)([C@@H](OC(=O)c4ccccc4)[C@@H]21)C3(C)C`, the Potency is 526 nM (active) in experiment [1]; 935 nM (active) in experiment [2]; 3320 nM (active) in experiment [3]; 2960 nM (active) in experiment [4]; 9350 nM (active) in experiment [5]; 2350 nM (active) in experiment [7].
Take `CC1=C(C/C=C(\C)CCC[C@H](C)CCC[C@H](C)CCCC(C)C)C(=O)c2ccccc2C1=O`: in experiment [9], the call was inactive.
As for `O=C(O)c1ccccc1O`, the result in experiment [9] was inactive.
